High-throughput results from PubChem BioAssay.
Compounds with a hit are over-represented: about 12% of the library has one in this group of screens.
AMA1-RON2 inh: qHTS for Inhibitors of AMA1-RON; Towards Development of Antimalarial Drug Lead: Primary Screen; 360,000 tested, 0.2% active; AlphaScreen AMA1-biotinylated RON2 peptide binding; Plasmodium falciparum AMA1 (3D7) - RON2 peptide interaction; Potency, µM (doses to about 58.2 µM), hits mostly inhibitors; also: nearly all actives have a fitted effect of over 45% in size
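AMA1 (3D7) with his tag at 25 nM final met compounds first, then biotinylated RON2 peptide at 25 nM; detection used donor plus acceptor beads, 10 µg/mL apiece, read by AlphaScreen after 30 min at room temperature.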
SARS PLpro yeast: qHTS of Yeast-based Assay for SARS-CoV PLP. S. cerevisiae expressing SARS-CoV PLpro, growth rescue. Potency, µM (top dose mostly 32.9 µM), usual class: activators. 330,000 tested, 0.19% active. AID 485353, 2010; calls by dose curve; also: nearly all actives have a fitted effect of over 55% in size
HCV inh: qHTS Assay for Inhibitors of Hepatitis C Virus (HCV) | Huh7.5.1 HCVcc-Cre infection, luciferase reporter, 44 h | Potency, µM (doses to about 41.8 µM), actives largely listed as inhibitors | 340,000 tested, 3.4% active | AID 651820, 2012
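Compounds are dispensed onto cells plated 4 h earlier at 1,000 per well, with HCVcc-Cre virus (about 0.5 moi) added next. Following 44 h of culture, luminescent signal is measured for 15 sec after 15 min with substrate at room temperature.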
Pf growth 96h: Primary qHTS for delayed death inhibitors of the malarial parasite plastid, 96 hour incubation; Potency, µM (titrated, usually from 28.7 µM), actives largely listed as inhibitors; P. falciparum luciferase reporter growth, 96 h; 320,000 tested, 6.9% active
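P. falciparum expressing integrated firefly luciferase, in erythrocytes at 2% hematocrit, 0.05% parasitemia, incubated with compounds 96 h at 37 C, 5% CO2. Growth inhibition read as loss of luminescence; two-generation exposure targets delayed-death apicoplast inhibitors.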
NS1 function inh: qHTS Assay for Inhibitors of Influenza NS1 Protein Function; 270,000 tested, 0.4% active; AID 2326, 2010; Potency, µM (series often up to 46.1 µM); calls by dose curve; also: actives are rising curves; nearly all actives have a fitted effect of over 50% in size
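S. cerevisiae expressing influenza A NS1, grown in glucose, washed, then diluted 1:100 into pH 6.0 -URA galactose medium with 23 nl compound. Growth recovery read as OD600; NS1-free strain serves as control.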
Pf growth 48h: Primary qHTS for delayed death inhibitors of the malarial parasite plastid, 48 hour incubation; AID 504832, 2011; 310,000 tested, 5.9% active; P. falciparum luciferase growth in erythrocytes, 48 h; Potency, µM (titrated, usually from 28.7 µM), usual class: inhibitors
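Cell-based growth assay: transgenic P. falciparum expressing firefly luciferase, cultured in red cells within RPMI 1640 containing 0.5% w/v Albumax, 24 mM bicarbonate and gentamycin. A drop in luciferase activity indicates inhibition.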
A number is an active result. Unless noted, calls follow the shape of the dose curve; as a rule, active = well fitted curve in the direction sought with a large enough effect; inconclusive = small, poorly fitted or top-dose-only effect, or another doubt; inactive = no such curve, though single readings can be large; an effect the other way counts as inactive or inconclusive.

What do the screens show for `COc1cccc(-c2csc(/C(C#N)=C/Nc3cc4oc5ccccc5c4cc3OC)n2)c1`?
AMA1-RON2 inh: inactive; SARS PLpro yeast: inactive; HCV inh: inactive; Pf growth 96h: inactive; Pf growth 48h: inactive

How did O=c1[nH]c2c(cc1CNCCN1CCOCC1)c(-c1cccc(F)c1)nn2-c1ccccc1 do in these assays?
SARS PLpro yeast: inactive; Pf growth 96h: inactive; NS1 function inh: inactive; Pf growth 48h: 2.1µM

What do the screens show for `CN1CCN(C(=O)CCN2C(=O)c3ccccc3S2(=O)=O)CC1`?
AMA1-RON2 inh: inactive; HCV inh: inactive; Pf growth 96h: inactive; Pf growth 48h: inactive

How did OC1(c2ccc(Br)cc2)CN(c2ccccc2)C2=[N+]1CCS2 (stereo not drawn) do in these assays?
AMA1-RON2 inh: inactive; SARS PLpro yeast: inactive; HCV inh: inconclusive; Pf growth 96h: inconclusive; Pf growth 48h: inconclusive

What do the screens show for `COc1ccc2cc(C3c4cc(OC)c(OC)cc4CCN3C(=O)c3ccco3)c(=O)[nH]c2c1` (stereo not drawn)?
AMA1-RON2 inh: inactive; SARS PLpro yeast: inactive; HCV inh: inactive; Pf growth 96h: inactive; NS1 function inh: inactive; Pf growth 48h: 5.2µM

What do the screens show for `CCOC(=O)N1CCN(C(=O)/C(=C\c2ccc(SC)cc2)NC(=O)c2ccccc2)CC1`?
AMA1-RON2 inh: inactive; SARS PLpro yeast: inactive; HCV inh: inactive; Pf growth 96h: inactive; NS1 function inh: inactive; Pf growth 48h: inconclusive

What do the screens show for `Cc1ncc(CN2CCN(C(C)C)C(CCO)C2)s1` (stereo not drawn)?
AMA1-RON2 inh: inactive; SARS PLpro yeast: inactive; HCV inh: inactive; Pf growth 96h: inactive; NS1 function inh: inactive; Pf growth 48h: inactive

Results for CCc1cccc(C)c1NC(=O)c1ccc(CN2CCc3ccccc3C2)cc1 ?
AMA1-RON2 inh: inactive; SARS PLpro yeast: inactive; HCV inh: inconclusive; Pf growth 96h: 1.47µM; NS1 function inh: inactive; Pf growth 48h: 4.65µM

Results for CCn1c(Cn2nnc(-c3ccccc3)n2)nnc1SCC(=O)Nc1cccc(C(C)=O)c1 ?
AMA1-RON2 inh: inactive; SARS PLpro yeast: inactive; HCV inh: 35.5µM; Pf growth 96h: inactive; NS1 function inh: inactive

What do the screens show for `CCN(CC)c1ccc2nc3ccc(N)cc3[n+](-c3ccccc3)c2c1`?
AMA1-RON2 inh: 20µM; SARS PLpro yeast: inactive; HCV inh: 5µM; Pf growth 96h: inconclusive; Pf growth 48h: 0.29µM

What do the screens show for `O=C(Nc1cnn(Cc2ccc(Cl)cc2Cl)c1)c1cc(-c2cccs2)on1`?
AMA1-RON2 inh: inactive; SARS PLpro yeast: inactive; HCV inh: inconclusive; Pf growth 96h: inconclusive; NS1 function inh: inactive; Pf growth 48h: inconclusive

What do the screens show for `Cc1cc(=O)oc2cc(OCC(=O)N/N=C/c3ccccc3O)ccc12`?
AMA1-RON2 inh: inactive; SARS PLpro yeast: inactive; HCV inh: inactive; Pf growth 96h: 9.3µM; NS1 function inh: inactive; Pf growth 48h: inactive

Results for O=C1CCCN1CCCNc1ncnc2c1[nH]c1ccc(Cl)cc12 ?
AMA1-RON2 inh: inactive; SARS PLpro yeast: inactive; HCV inh: inconclusive; Pf growth 96h: inconclusive; NS1 function inh: inactive; Pf growth 48h: inconclusive

Results for COc1ccc(COC(=O)Nc2cc3c(C(F)(F)F)nn(C)c3s2)cc1 ?
AMA1-RON2 inh: inactive; SARS PLpro yeast: inactive; HCV inh: inconclusive; Pf growth 96h: inactive; NS1 function inh: inactive; Pf growth 48h: inconclusive

How did COc1cc(C#CC#CCN2CCCCC2)ccc1O do in these assays?
AMA1-RON2 inh: inconclusive; SARS PLpro yeast: inactive; HCV inh: inactive; Pf growth 96h: inactive; NS1 function inh: inactive; Pf growth 48h: 8.28µM

Results for COc1ccc(NC(=O)C2C3C=CC4(O3)C2C(=O)N(CCN2CCCCC2)C4C(=O)NC2CCCC(C)C2C)cc1 (stereo not drawn) ?
AMA1-RON2 inh: inactive; SARS PLpro yeast: inactive; HCV inh: inactive; Pf growth 96h: inactive; NS1 function inh: inactive; Pf growth 48h: inconclusive

Results for CCOC(=O)N1CCN(C(=O)CSc2nc3c(c(=O)n2-c2ccccc2OC)SCC3)CC1 ?
AMA1-RON2 inh: inactive; SARS PLpro yeast: inactive; HCV inh: inactive; Pf growth 96h: 1.3µM; NS1 function inh: inactive; Pf growth 48h: inconclusive

How did CNc1c2cccc(C)c2nc2c(C(=O)NCCN(C)C)cccc12 do in these assays?
AMA1-RON2 inh: inactive; HCV inh: 1.4µM

What do the screens show for `COc1ccc(Cl)cc1NC(=O)c1c(-c2ccccc2)noc1C`?
AMA1-RON2 inh: inactive; SARS PLpro yeast: inactive; HCV inh: inconclusive; Pf growth 96h: inactive; NS1 function inh: inactive; Pf growth 48h: inactive

How did O=C(Cn1ncc2c3ccccc3n(Cc3ccc(F)cc3)c2c1=O)N1CCC2(CC1)OCCO2 do in these assays?
AMA1-RON2 inh: inactive; SARS PLpro yeast: inactive; HCV inh: inconclusive; Pf growth 96h: inconclusive; NS1 function inh: inactive; Pf growth 48h: 12µM

How did CCCC(=O)C1=C(O)C(C(=O)OC)C(C)(C)CC1=Nc1cccc2ccccc12 (stereo not drawn) do in these assays?
AMA1-RON2 inh: inactive; SARS PLpro yeast: inactive; HCV inh: inconclusive; Pf growth 96h: inactive; NS1 function inh: inactive; Pf growth 48h: 5.2µM

How did CC(C)n1c(SCC(=O)Nc2ccc3c(c2)OCO3)nc2c1c(=O)n(C)c(=O)n2C do in these assays?
AMA1-RON2 inh: inactive; SARS PLpro yeast: inactive; HCV inh: inconclusive; Pf growth 96h: inactive; NS1 function inh: inactive; Pf growth 48h: inactive

Results for NC(=O)c1c(NC(=O)CSc2nnc(-c3ccco3)n2-c2ccccc2)sc2c1CCC2 ?
AMA1-RON2 inh: inactive; SARS PLpro yeast: inactive; HCV inh: inactive; Pf growth 96h: inactive; NS1 function inh: 1.4µM; Pf growth 48h: inactive

Results for COc1ccccc1N=NNc1ccc(S(=O)(=O)NC(C)=O)cc1 ?
AMA1-RON2 inh: inactive

How did O=C(c1cccs1)N(Cc1ccco1)C1CCS(=O)(=O)C1 (stereo not drawn) do in these assays?
AMA1-RON2 inh: inactive; SARS PLpro yeast: inactive; HCV inh: inactive; Pf growth 96h: 5.2µM; NS1 function inh: inactive; Pf growth 48h: inactive

How did CSc1ncccc1C(=O)Nc1cccc(S(=O)(=O)N(C)c2ccccc2)c1 do in these assays?
AMA1-RON2 inh: inactive; SARS PLpro yeast: inactive; HCV inh: inconclusive; Pf growth 96h: inconclusive; Pf growth 48h: 9.28µM

How did CCCn1c(N)c(C(=O)CSc2nc(C)cs2)c(=O)n(C)c1=O do in these assays?
AMA1-RON2 inh: inactive; SARS PLpro yeast: inactive; HCV inh: inconclusive; Pf growth 96h: 9.3µM; NS1 function inh: inactive; Pf growth 48h: inactive

How did C/C(=N\NC(=O)c1ccncc1)c1cccc(NC(=O)c2ccc(C(C)(C)C)cc2)c1 do in these assays?
AMA1-RON2 inh: inactive; SARS PLpro yeast: inactive; HCV inh: 10µM; Pf growth 96h: inactive; NS1 function inh: inactive; Pf growth 48h: inactive

What do the screens show for `CCOc1ccc(CCN2C(=S)N([C@@H](Cc3ccc(O)cc3)CN3CCCC3CN3C(=S)NC[C@@H]3Cc3ccc(O)cc3)C[C@@H]2CC(C)C)cc1` (stereo partly drawn)?
AMA1-RON2 inh: inactive; HCV inh: 4.5µM

Results for CCOc1ccc(-c2noc(CCC(=O)O)n2)cc1 ?
AMA1-RON2 inh: inactive; SARS PLpro yeast: inactive; HCV inh: inactive; Pf growth 96h: 12µM; NS1 function inh: inactive

Results for CC(=O)c1cccc(NC(=O)Cn2cnc(S(=O)(=O)N3CCC(C)CC3)c2)c1 ?
AMA1-RON2 inh: inactive; SARS PLpro yeast: inactive; HCV inh: inactive; Pf growth 96h: inactive; NS1 function inh: inactive; Pf growth 48h: inactive
